Compound activity as filed in PubChem.
This is a sample that favours compounds with a hit; in the whole collection about 4.5% have one here.
GRK2 inh: inhibitors of human GRK2 displacing RNA aptamer. hit rate 0.59% among 330,000. P25098. bead flow cytometry, FAM-aptamer displacement from GRK2. inhibition of aptamer binding, % at 10 µM;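 active means inhibition of aptamer binding above 40%, roughly 3 SD of noise, on plates passing a quality check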;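 further: median bead fluorescence of bound FAM aptamer so fluorescent compounds give negative values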
HDAC3 inhib: blocks human histone deacetylase 3. O15379. recombinant HDAC3, fluorogenic peptide/trypsin coupled, fluorescence. inhibition, % at 8.3 µM. hit rate 0.15% among 320,000. AID 2718; in the data active means inhibition above about 26%, passing the limit was not always enough; inconclusive means no clear call, values can overlap the other calls
ALR inh: blocks human ALR sulfhydryl oxidase activity | P55789 | purified ALR, DTT oxidation, H2O2 HRP-luminol luminescence | inhibition, % (concentration not given with the values) | hit rate 3.8% among 290,000 | AID 485317;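 active means mean replicate inhibition above about 79%, with every replicate also reaching it, limit read from the data; inconclusive means only one of the two criteria met; inactive means mean below limit and not every replicate reaching it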
Rtt109 HAT inh: blocks Candida albicans Rtt109/Vps75 acetyltransferase activity; Q5AAJ8; AID 540336; hit rate 0.16% among 330,000; purified Rtt109/Vps75, ThioGlo CoA-SH fluorescence, 4 h; inhibition, % at 34.9 µM;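 active means inhibition of at least 50% in every replicate; inconclusive means best replicate reaches 50% inhibition but some replicates fall short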
Target sequence (Q5AAJ8 whole entry, looked up): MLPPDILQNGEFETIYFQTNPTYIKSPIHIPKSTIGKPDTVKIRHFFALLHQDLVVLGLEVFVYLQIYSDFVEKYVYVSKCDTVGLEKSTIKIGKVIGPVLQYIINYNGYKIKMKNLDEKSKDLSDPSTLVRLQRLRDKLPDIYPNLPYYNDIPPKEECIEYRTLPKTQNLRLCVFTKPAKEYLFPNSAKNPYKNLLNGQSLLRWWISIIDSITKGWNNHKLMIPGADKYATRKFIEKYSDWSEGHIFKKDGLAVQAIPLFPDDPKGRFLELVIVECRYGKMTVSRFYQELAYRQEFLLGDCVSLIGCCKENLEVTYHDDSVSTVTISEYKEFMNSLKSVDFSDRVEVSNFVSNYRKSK
Efflux pump inh: antifungal efflux pump inhibition, Nile Red retention | S. cerevisiae Candida pump triplex | hit rate 0.44% among 330,000 | inhibition, % at 10 µM;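 active means plate passing quality check with inhibition over a set limit, or well fluorescence over plate mean plus 4 SD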;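 further: Nile Red retained in pooled yeast measured as flow cytometry median fluorescence; higher means more Nile Red kept so more efflux inhibition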
Rce1 inhib: yeast Ras-converting enzyme inhibition | Q03530 | yeast membranes, quenched prenylated peptide cleavage fluorescence | calls only | hit rate 0.27% among 290,000 | AID 2563;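 active means fall in fluorescence gain of 50% or more versus controls, with final raw signal at or below 3038400; inconclusive means same 50% fall but final raw signal above 3038400; inactive means fall in fluorescence gain under 50%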
A number is an active result.

Screening O=C1CC(N2CCN(c3ccc(O)cc3)CC2)C(=O)N1c1ccc2c(c1)OCO2 (stereo not drawn) returned GRK2 inh inactive, HDAC3 inhib inactive, ALR inh 99, Rtt109 HAT inh inactive, Efflux pump inh inactive and Rce1 inhib inactive.
For CN(C)Cc1c(O)ccc2c3c(c(=O)oc12)CCCCC3 the results were GRK2 inh inactive, HDAC3 inhib inactive, ALR inh 90, Rtt109 HAT inh inactive, Efflux pump inh inactive and Rce1 inhib inconclusive.
For Cc1cc(NC(=O)CN2C(=O)c3ccccc3C2=O)no1 the results were GRK2 inh inactive, HDAC3 inhib inactive, ALR inh inactive, Rtt109 HAT inh inactive, Efflux pump inh inactive and Rce1 inhib inactive.
COc1ccccc1-c1cc(C(F)(F)F)nc(S(=O)(=O)CCCC(=O)N2CCCCC2C)n1 (stereo not drawn) was read as GRK2 inh inactive, HDAC3 inhib inactive, ALR inh 98, Rtt109 HAT inh inactive, Efflux pump inh inactive and Rce1 inhib inactive.
For Nc1ccc(Sc2cnn(-c3ccccc3)c(=O)c2Cl)cc1 the results were GRK2 inh inactive, HDAC3 inhib inactive, ALR inh 92, Rtt109 HAT inh inactive, Efflux pump inh inactive and Rce1 inhib inactive.
Cc1[nH]c2ccccc2c1-c1nc2ccccc2[nH]1 was read as GRK2 inh inactive, HDAC3 inhib inactive, ALR inh 89, Efflux pump inh inactive and Rce1 inhib inactive.
`Cc1cccc(-n2c(O)c(C=Nc3cc(O)ccc3C)c3ccccc3c2=O)n1` gave GRK2 inh inactive, HDAC3 inhib inactive, Rtt109 HAT inh inactive, Efflux pump inh inactive and Rce1 inhib inactive.
Screening COc1ccc(N(CC(=O)N2CCN(c3cccc(Cl)c3)CC2)S(=O)(=O)c2c(C)noc2C)cc1 returned GRK2 inh inactive, HDAC3 inhib inactive, ALR inh inactive, Rtt109 HAT inh inactive, Efflux pump inh inactive and Rce1 inhib inactive.
`CC1(C)CC(=O)C2=C(C1)NC(SCC(=O)Nc1ccccc1)=C(C#N)C21CCCCC1` gave GRK2 inh inactive, HDAC3 inhib inactive, ALR inh inactive, Rtt109 HAT inh inactive, Efflux pump inh inactive and Rce1 inhib inactive.
COc1ccc(NC(=O)c2cccnc2N2CCCCC2)cc1 was read as GRK2 inh inactive, HDAC3 inhib inactive, ALR inh inactive, Rtt109 HAT inh inactive, Efflux pump inh inactive and Rce1 inhib inactive.
`CC(C)OC(=O)c1cccc(NC(=O)CSc2nnc(N)s2)c1` gave GRK2 inh inactive, HDAC3 inhib inactive, ALR inh inactive, Rtt109 HAT inh inactive, Efflux pump inh inactive and Rce1 inhib inactive.
For COc1ccc(C(=O)CSc2nn3c(=O)c(C(C)(C)C)nnc3s2)cc1 the results were GRK2 inh inactive, HDAC3 inhib inactive, ALR inh 97.4, Rtt109 HAT inh inactive, Efflux pump inh inactive and Rce1 inhib inactive.
O=C(CN1CCN(S(=O)(=O)c2cc(Cl)ccc2Cl)CC1)Nc1ccc2c(c1)OCCO2 was read as GRK2 inh inactive, HDAC3 inhib inactive, Rtt109 HAT inh inactive, Efflux pump inh inactive and Rce1 inhib inactive.
For Cc1cc(C)n(-c2ccc(C(=O)Nc3nc4ccccc4s3)cc2)n1 the results were GRK2 inh inactive, HDAC3 inhib inactive, ALR inh inactive, Rtt109 HAT inh inactive, Efflux pump inh inactive and Rce1 inhib inactive.
Screening COc1ccc(OC)c(NC(=O)CN(c2ccc(C(C)C)cc2)S(=O)(=O)c2c(C)noc2C)c1 returned GRK2 inh inactive, HDAC3 inhib inactive, ALR inh 95, Rtt109 HAT inh inactive, Efflux pump inh inactive and Rce1 inhib inactive.
`O=C(c1ccc2c(c1)OCO2)N1CCN=C1SCc1ccccc1` gave GRK2 inh inactive, HDAC3 inhib inactive, ALR inh 93, Rtt109 HAT inh inactive, Efflux pump inh inactive and Rce1 inhib inactive.
`O=C(Nc1ccc(S(=O)(=O)NCc2ccccc2)cc1)C1CCCCC1` gave GRK2 inh inactive, HDAC3 inhib inactive, ALR inh inactive, Rtt109 HAT inh inactive, Efflux pump inh inactive and Rce1 inhib inactive.
Screening O=C(O)C(=O)Nc1nc(-c2ccc3c(c2)OCCO3)cs1 returned GRK2 inh inactive, HDAC3 inhib inactive, ALR inh inactive, Rtt109 HAT inh inactive, Efflux pump inh inactive and Rce1 inhib inactive.
For Cn1c(=O)c2c(nc3n2CC(O)CN3c2ccc(O)cc2)n(C)c1=O (stereo not drawn) the results were GRK2 inh inactive, HDAC3 inhib inactive, ALR inh 99.3, Rtt109 HAT inh inactive, Efflux pump inh inactive and Rce1 inhib inactive.
For O=C(COC(=O)c1cccc(S(=O)(=O)Nc2ccc(F)cc2)c1)NCCN1C(=O)CSC1=O the results were GRK2 inh inactive, HDAC3 inhib inactive, ALR inh inactive, Rtt109 HAT inh inactive, Efflux pump inh inactive and Rce1 inhib inactive.
